Calls of active or inactive are those of the source. The calls were made as follows: active = hit-call score of the fitted dose curve at least 0.9, where 1 is the maximum; inactive = score below 0.9.
Experiments:
Settings in all cases: mRNA level, 48 h; actives raise or lower the signal
[1] = read-out: MicroRNA 122 (MIR122), gene 406906; assay: LTEA_HepaRG_MIR122: Life Technologies and Expression Analysis (LTEA) Assay for MicroRNA 122 (MIR122) using HepaRG (AID 2283516); also: the transcript read is the microRNA miR-122
Summary of the method: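 Differentiated human HepaRG cells in serum-free induction medium exposed 48 h to 8 half-log concentrations from 100 uM in 0.5% DMSO, duplicate. MIR122 quantified by Fluidigm TaqMan qRT-PCR, normalised to ACTB, GAPDH, POLR2A; fold change fitted bidirectionally versus DMSO.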

[2] = read-out: matrix metalloproteinase-10 (MMP10), MMP10 (gene 4319); assay: LTEA_HepaRG_MMP10: Life Technologies and Expression Analysis (LTEA) Assay for matrix metalloproteinase-10 (MMP10) using HepaRG (AID 2283517)
Summary of the method: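 HepaRG, collagen I, ~100,000 cells/well; serum-free induction medium; 48 h exposure, duplicate, 8-pt half-log to 100 uM, 0.5% DMSO. Readout: TaqMan qRT-PCR, normalized to ACTB/GAPDH/POLR2A; bidirectional fit vs DMSO.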

MYC, MYC (gene 4609) = assay: LTEA_HepaRG_MYC: Life Technologies and Expression Analysis (LTEA) Assay for MYC using HepaRG (AID 2283518)
Summary of the method: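 Differentiated HepaRG cells exposed 48 h in serum-free induction medium to 8 concentrations (top 100 uM, half-log steps; 0.5% DMSO), duplicate. MYC mRNA measured by Fluidigm qRT-PCR, normalized to ACTB, GAPDH, POLR2A; bidirectional fit versus DMSO.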

[3] = read-out: matrix metalloproteinase-3 (MMP3), MMP3 (gene 4314); assay: LTEA_HepaRG_MMP3: Life Technologies and Expression Analysis (LTEA) Assay for matrix metalloproteinase-3 (MMP3) using HepaRG (AID 2283519)
Summary of the method: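 Differentiated human HepaRG cells, plated 48 h on collagen I, were exposed in duplicate for 48 h in serum-free induction medium to eight half-log concentrations up to 100 uM in 0.5% DMSO. MMP3 mRNA was quantified by TaqMan qRT-PCR, normalised to ACTB, GAPDH and POLR2A.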

[4] = read-out: Paternally Expressed 10 (PEG10), PEG10 (gene 23089); assay: LTEA_HepaRG_PEG10: Life Technologies and Expression Analysis (LTEA) Assay for Paternally Expressed 10 (PEG10) using HepaRG (AID 2283520)
Summary of the method: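 Differentiated HepaRG cells exposed 48 h in serum-free induction medium to eight half-log concentrations topping at 100 uM, 0.5% DMSO, in duplicate. PEG10 mRNA quantified by TaqMan qRT-PCR, normalized to ACTB, GAPDH and POLR2A; bidirectional fit versus DMSO.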

[5] = read-out: Protein phosphatase 2A (PPP2R4), PTPA (gene 5524); assay: LTEA_HepaRG_PPP2R4: Life Technologies and Expression Analysis (LTEA) Assay for Protein phosphatase 2A (PPP2R4) using HepaRG (AID 2283522)
Summary of the method: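 Differentiated human HepaRG cells in serum-free induction medium were exposed 48 h to 8 concentrations (top 100 µM, half-log steps, duplicate) in 0.5% DMSO. PPP2R4 mRNA was measured by TaqMan qRT-PCR, normalised to ACTB, GAPDH and POLR2A, and fitted bidirectionally versus DMSO.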

[6] = read-out: Phosphatase and tensin (PTEN), PTEN (gene 5728); assay: LTEA_HepaRG_PTEN: Life Technologies and Expression Analysis (LTEA) Assay for Phosphatase and tensin (PTEN) using HepaRG (AID 2283523)
Summary of the method: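 Differentiated human HepaRG cells, plated 48 h then switched to serum-free induction medium, were exposed in duplicate for 48 h to eight half-log concentrations up to 100 uM in 0.5% DMSO. PTEN mRNA measured by TaqMan qRT-PCR, normalized to ACTB/GAPDH/POLR2A, bidirectional fit versus DMSO.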

[7] = read-out: solute carrier (SLC22A1), SLC22A1 (gene 6580); assay: LTEA_HepaRG_SLC22A1: Life Technologies and Expression Analysis (LTEA) Assay for solute carrier (SLC22A1) using HepaRG (AID 2283524)
Summary of the method: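 Human HepaRG cells were plated 48 h, switched to serum-free induction medium, then exposed in duplicate for 48 h to 8-point half-log series from 100 uM in 0.5% DMSO. SLC22A1 mRNA measured by qRT-PCR, normalized to ACTB/GAPDH/POLR2A, fitted bidirectionally versus DMSO.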

[8] = read-out: Pyruvate Dehydrogenase Kinase 4 (PDK4), PDK4 (gene 5166); assay: LTEA_HepaRG_PDK4: Life Technologies and Expression Analysis (LTEA) Assay for Pyruvate Dehydrogenase Kinase 4 (PDK4) using HepaRG (AID 2283525)
Summary of the method: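 Differentiated human HepaRG cells, pre-cultured 48 h, were exposed in duplicate for 48 h in serum-free induction medium to eight half-log concentrations up to 100 uM in 0.5% DMSO. PDK4 mRNA was quantified by qRT-PCR, normalized to ACTB, GAPDH and POLR2A, bidirectional fitting versus DMSO.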

[9] = read-out: NAD(P)H dehydrogenase [quinone] 1 (NQO1), NQO1 (gene 1728); assay: LTEA_HepaRG_NQO1: Life Technologies and Expression Analysis (LTEA) Assay for NAD(P)H dehydrogenase [quinone] 1 (NQO1) using HepaRG (AID 2283526)
Summary of the method: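 Differentiated human HepaRG cells in serum-free induction medium, dosed in duplicate for 48 h at 8 half-log concentrations up to 100 uM in 0.5% DMSO. NQO1 mRNA by qRT-PCR normalized to ACTB, GAPDH, POLR2A; bidirectional fit versus DMSO baseline.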

[10] = read-out: Nuclear factor erythroid 2-related factor 2 (Homo sapiens) (UniProt Q16236); assay: LTEA_HepaRG_NFE2L2: Life Technologies and Expression Analysis (LTEA) Assay for Nuclear factor erythroid 2-related factor 2 (NFE2L2) Transcription Factor using HepaRG (AID 2283527)
Summary of the method: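 Differentiated human HepaRG cells in serum-free induction medium were exposed for 48 h to eight concentrations (top 100 uM, half-log dilutions, 0.5% DMSO), in duplicate. NFE2L2 mRNA was quantified by TaqMan qRT-PCR, normalized to ACTB, GAPDH and POLR2A, with bidirectional fitting versus DMSO.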

[11] = read-out: succinate dehydrogenase complex iron sulfur subunit B (SDHB), SDHB (gene 6390); assay: LTEA_HepaRG_SDHB: Life Technologies and Expression Analysis (LTEA) Assay for succinate dehydrogenase complex iron sulfur subunit B (SDHB) using HepaRG (AID 2283528)
Summary of the method: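 HepaRG cells (~100,000/well, plated 48 h) exposed in duplicate for 48 h in serum-free induction medium to 8-point half-log series from 100 uM in 0.5% DMSO; mRNA by qRT-PCR normalised to ACTB, GAPDH, POLR2A; bidirectional fit versus DMSO.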

[12] = read-out: Signal transducer and activator of transcription 3 (Homo sapiens) (UniProt P40763); assay: LTEA_HepaRG_STAT3: Life Technologies and Expression Analysis (LTEA) Assay for Signal transducer and activator of transcription (STAT3) using HepaRG (AID 2283529)
Summary of the method: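 Differentiated human HepaRG cells in serum-free induction medium were exposed in duplicate for 48 h to eight half-log concentrations up to 100 uM in 0.5% DMSO. STAT3 mRNA was quantified by TaqMan qRT-PCR, normalized to ACTB, GAPDH and POLR2A, and fitted bidirectionally against DMSO.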

[13] = read-out: solute carrier (SLCO1B1), SLCO1B1 (gene 10599); assay: LTEA_HepaRG_SLCO1B1: Life Technologies and Expression Analysis (LTEA) Assay for solute carrier (SLCO1B1) using HepaRG (AID 2283530)
Summary of the method: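 Differentiated human HepaRG cells were exposed for 48 h in serum-free induction medium to eight half-log concentrations, top 100 uM, in 0.5% DMSO. SLCO1B1 mRNA was measured by qRT-PCR, normalized to ACTB, GAPDH and POLR2A, and fitted bidirectionally against DMSO.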

[14] = read-out: sulfotransferase 2A1 (SULT2A1), SULT2A1 (gene 6822); assay: LTEA_HepaRG_SULT2A1: Life Technologies and Expression Analysis (LTEA) Assay for sulfotransferase 2A1 (SULT2A1) using HepaRG (AID 2283531)
Summary of the method: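 HepaRG human liver cells, 48 h exposure in serum-free induction medium to 8 half-log concentrations topping at 100 µM (0.5% DMSO), duplicate wells. SULT2A1 mRNA measured by TaqMan qRT-PCR, normalized to ACTB/GAPDH/POLR2A; bidirectional fit against DMSO.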

[15] = read-out: Transforming Growth Factor (TGFA), TGFA (gene 7039); assay: LTEA_HepaRG_TGFA: Life Technologies and Expression Analysis (LTEA) Assay for Transforming Growth Factor (TGFA) using HepaRG (AID 2283532)
Summary of the method: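 Differentiated human HepaRG cells, plated 48 h then switched to serum-free induction medium, were exposed in duplicate for 48 h to 8-point half-log series from 100 uM in 0.5% DMSO. TGFA mRNA measured by qRT-PCR, normalized to ACTB/GAPDH/POLR2A, bidirectional fit versus DMSO.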

TIMP1, TIMP1 (gene 7076) = assay: LTEA_HepaRG_TIMP1: Life Technologies and Expression Analysis (LTEA) Assay for TIMP1 using HepaRG (AID 2283534);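 also: TaqMan qRT-PCR signal normalized to ACTB GAPDH and POLR2A housekeeping genes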
Summary of the method: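 Differentiated HepaRG cells exposed 48 h in serum-free induction medium, duplicates, eight half-log concentrations from 100 uM in 0.5% DMSO. TIMP1 mRNA by qRT-PCR normalized to ACTB, GAPDH, POLR2A; bidirectional fitting against DMSO.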

[16] = read-out: Tumor necrosis factor receptor 1 (TNFRSF1A), TNFRSF1A (gene 7132); assay: LTEA_HepaRG_TNFRSF1A: Life Technologies and Expression Analysis (LTEA) Assay for Tumor necrosis factor receptor 1 (TNFRSF1A) using HepaRG (AID 2283535)
Summary of the method: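 Differentiated HepaRG cells in serum-free induction medium, exposed 48 h in duplicate to 8 half-log concentrations up to 100 uM in 0.5% DMSO. TNFRSF1A mRNA by Fluidigm TaqMan qRT-PCR, normalized to ACTB, GAPDH, POLR2A; bidirectional fit.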

[17] = read-out: Nuclear factor NF-kappa-B p105 subunit (Homo sapiens) (UniProt P19838); assay: LTEA_HepaRG_NFKB1: Life Technologies and Expression Analysis (LTEA) Assay for Nuclear Factor Kappa B Subunit 1 (NFKB1) using HepaRG (AID 2283521);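 also: TaqMan qRT-PCR transcript normalised to ACTB GAPDH and POLR2A housekeeping genes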
Summary of the method: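 Differentiated human HepaRG cells in serum-free induction medium with 0.5% DMSO were exposed for 48 h to eight half-log concentrations, top 100 uM, in duplicate. NFKB1 mRNA measured by Fluidigm TaqMan qRT-PCR, normalised to ACTB, GAPDH and POLR2A; bidirectional fit versus DMSO.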

[18] = read-out: Transforming Growth Factor (TGFB1), TGFB1 (gene 7040); assay: LTEA_HepaRG_TGFB1: Life Technologies and Expression Analysis (LTEA) Assay for Transforming Growth Factor (TGFB1) Transporter using HepaRG (AID 2283533)
Summary of the method: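 Differentiated HepaRG cells exposed 48 hr in serum-free induction medium to eight half-log concentrations up to 100 uM (0.5% DMSO), duplicate; TGFB1 mRNA by TaqMan qRT-PCR normalised to ACTB, GAPDH, POLR2A; bidirectional fit against DMSO.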

Measured: AC50

Chain of Signal transducer and activator of transcription 3 (Homo sapiens) (P40763 whole entry, looked up): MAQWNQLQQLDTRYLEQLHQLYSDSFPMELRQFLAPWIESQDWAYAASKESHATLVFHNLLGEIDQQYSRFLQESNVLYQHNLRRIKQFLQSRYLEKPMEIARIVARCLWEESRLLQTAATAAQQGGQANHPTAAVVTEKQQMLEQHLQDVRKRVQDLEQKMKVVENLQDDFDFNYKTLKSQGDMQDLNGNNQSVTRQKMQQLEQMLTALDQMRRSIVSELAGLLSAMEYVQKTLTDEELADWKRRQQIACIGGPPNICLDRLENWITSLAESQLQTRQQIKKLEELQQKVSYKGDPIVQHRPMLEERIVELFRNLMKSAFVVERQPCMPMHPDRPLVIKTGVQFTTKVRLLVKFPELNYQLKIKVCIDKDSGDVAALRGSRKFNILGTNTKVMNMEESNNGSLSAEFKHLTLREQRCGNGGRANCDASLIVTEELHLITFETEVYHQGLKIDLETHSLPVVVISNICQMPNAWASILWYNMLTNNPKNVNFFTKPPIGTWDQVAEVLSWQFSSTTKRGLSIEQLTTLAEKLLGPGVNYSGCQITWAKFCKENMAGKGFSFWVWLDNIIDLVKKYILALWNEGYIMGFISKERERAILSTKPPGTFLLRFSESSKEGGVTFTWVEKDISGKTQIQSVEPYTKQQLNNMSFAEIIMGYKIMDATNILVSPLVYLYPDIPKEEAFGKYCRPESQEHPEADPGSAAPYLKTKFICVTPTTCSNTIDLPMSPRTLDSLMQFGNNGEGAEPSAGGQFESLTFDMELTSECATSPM
Chain of Nuclear factor erythroid 2-related factor 2 (Homo sapiens) (Q16236 whole entry, looked up): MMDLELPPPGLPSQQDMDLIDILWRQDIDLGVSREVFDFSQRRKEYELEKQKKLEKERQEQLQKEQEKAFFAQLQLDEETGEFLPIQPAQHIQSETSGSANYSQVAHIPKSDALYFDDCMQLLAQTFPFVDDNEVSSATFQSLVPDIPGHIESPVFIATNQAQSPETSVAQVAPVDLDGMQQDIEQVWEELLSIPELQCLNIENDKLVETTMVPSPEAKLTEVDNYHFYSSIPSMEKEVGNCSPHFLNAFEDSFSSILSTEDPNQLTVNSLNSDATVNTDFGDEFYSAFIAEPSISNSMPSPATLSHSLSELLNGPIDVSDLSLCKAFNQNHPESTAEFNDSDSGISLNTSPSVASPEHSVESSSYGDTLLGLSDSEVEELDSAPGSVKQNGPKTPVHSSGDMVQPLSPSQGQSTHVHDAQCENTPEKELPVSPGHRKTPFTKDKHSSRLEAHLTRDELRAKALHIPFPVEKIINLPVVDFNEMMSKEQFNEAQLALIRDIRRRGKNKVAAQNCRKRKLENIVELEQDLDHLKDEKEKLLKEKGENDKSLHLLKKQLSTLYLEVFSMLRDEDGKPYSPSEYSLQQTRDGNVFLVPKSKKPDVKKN
Chain of Nuclear factor NF-kappa-B p105 subunit (Homo sapiens) (P19838 whole entry, looked up): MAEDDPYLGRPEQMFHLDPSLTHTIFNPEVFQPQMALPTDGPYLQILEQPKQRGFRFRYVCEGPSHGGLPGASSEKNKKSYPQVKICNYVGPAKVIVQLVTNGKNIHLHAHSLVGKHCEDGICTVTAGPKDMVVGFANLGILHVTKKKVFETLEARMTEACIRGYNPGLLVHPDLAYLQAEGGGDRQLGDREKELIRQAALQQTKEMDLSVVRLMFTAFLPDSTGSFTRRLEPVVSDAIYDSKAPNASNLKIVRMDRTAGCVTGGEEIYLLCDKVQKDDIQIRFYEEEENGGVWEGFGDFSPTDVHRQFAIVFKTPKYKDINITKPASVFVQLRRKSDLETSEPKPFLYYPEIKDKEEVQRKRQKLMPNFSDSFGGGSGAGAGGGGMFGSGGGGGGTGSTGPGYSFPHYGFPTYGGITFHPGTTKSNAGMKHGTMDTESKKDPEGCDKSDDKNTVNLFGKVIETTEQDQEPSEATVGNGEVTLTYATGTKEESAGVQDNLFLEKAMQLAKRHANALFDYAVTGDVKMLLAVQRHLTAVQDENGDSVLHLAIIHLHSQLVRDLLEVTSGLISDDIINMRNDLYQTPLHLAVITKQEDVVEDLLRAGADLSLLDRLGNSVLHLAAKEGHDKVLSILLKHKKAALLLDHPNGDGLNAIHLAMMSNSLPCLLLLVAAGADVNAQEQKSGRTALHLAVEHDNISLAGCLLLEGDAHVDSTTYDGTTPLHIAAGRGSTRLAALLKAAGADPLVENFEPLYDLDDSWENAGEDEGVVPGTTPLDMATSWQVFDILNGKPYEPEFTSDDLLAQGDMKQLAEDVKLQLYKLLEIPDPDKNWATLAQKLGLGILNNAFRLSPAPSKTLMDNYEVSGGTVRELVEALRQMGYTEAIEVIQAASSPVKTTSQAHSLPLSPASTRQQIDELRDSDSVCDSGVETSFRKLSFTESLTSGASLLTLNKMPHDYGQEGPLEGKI

O=Cc1ccccc1C=O
inactive: [1] | [2] | MYC, MYC (gene 4609) | [3] | [4] | [5] | [6] | [7] | [8] | [9] | [10] | [11] | [12] | [13] | [14] | [15] | TIMP1, TIMP1 (gene 7076) | [16]

S=c1[nH]c2ccccc2s1
inactive: [1] | [2] | MYC, MYC (gene 4609) | [3] | [4] | [5] | [6] | [7] | [8] | [9] | [11] | [12] | [13] | [14] | [15] | TIMP1, TIMP1 (gene 7076) | [16]

CO[C@@H]1COCC[C@@H]1N[C@@H]1CC[C@@](C(=O)N2CCc3ncc(C(F)(F)F)cc3C2)(C(C)C)C1
inactive: [2] | MYC, MYC (gene 4609) | [3] | [4] | [17] | [5] | [6] | [7] | [8] | [9] | [10] | [11] | [12] | [13] | [14] | [15] | TIMP1, TIMP1 (gene 7076) | [16]

COC(=O)[C@H]1[C@H]2C[C@@H]3c4[nH]c5cc(OC)ccc5c4CCN3C[C@H]2C[C@@H](OC(=O)c2cc(OC)c(OC)c(OC)c2)[C@@H]1OC
active: [1] 55 µM | [2] 25.3 µM | MYC, MYC (gene 4609) 29.1 µM | [7] 52.8 µM | [13] 59 µM | [14] 62.8 µM
inactive: [3] | [5] | [6] | [8] | [9] | [11] | [12] | [15] | [18] | TIMP1, TIMP1 (gene 7076) | [16]

CCOCCOCCO
inactive: [2] | MYC, MYC (gene 4609) | [3] | [4] | [17] | [5] | [6] | [7] | [8] | [9] | [10] | [11] | [12] | [13] | [14] | [15] | [18] | TIMP1, TIMP1 (gene 7076) | [16]

Cc1cn([C@H]2C=C[C@@H](CO)O2)c(=O)[nH]c1=O
inactive: [1] | [2] | MYC, MYC (gene 4609) | [3] | [4] | [5] | [6] | [7] | [8] | [9] | [11] | [12] | [13] | [14] | [15] | [18] | TIMP1, TIMP1 (gene 7076)

CC(=O)CC(c1ccccc1)c1c(O)c2ccccc2oc1=O (stereo not given)
inactive: [1] | [2] | MYC, MYC (gene 4609) | [3] | [4] | [5] | [6] | [7] | [8] | [11] | [12] | [13] | [14] | [15] | [18] | TIMP1, TIMP1 (gene 7076) | [16]

COc1ccc(C(=O)Nc2nc3ccccc3c(NCc3ccccc3)c2C#N)cc1
inactive: [2] | [5] | [6] | [8] | [9] | [11] | [12] | [15] | TIMP1, TIMP1 (gene 7076) | [16]
active: [1] 14.7 µM | MYC, MYC (gene 4609) 14.6 µM | [3] 9.92 µM | [4] 16.1 µM | [10] 20.9 µM | [13] 16.3 µM | [14] 21.2 µM

— PubChem BioAssay (EPA / NIEHS)
